From PubChem BioAssay AID504833 (Johns Hopkins Ion Channel Center, 2011)
The campaign covered roughly 2,500 compounds. About 2,200 (88%) were called active.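 How the source made its calls: active means primary screen active, with duplicate mean activation above negative control mean plus 3 SD (cut at about 11% in these data); inactive means the rest.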 So high a share suggests a set chosen from earlier hits. Not all results are given here.

What follows are compounds tested against High affinity choline transporter 1 (Homo sapiens) (UniProt Q9GZV3) (assay: human choline transporter potentiators – cell-based, membrane potential dye, duplicate, confirmation (AID 504833)). Conditions: CHT-expressing cells, membrane potential dye fluorescence (FDSS); at 10 µM; hits give high values; % of choline EC20–EC90 response window; HEK293 expressing CHT LV-AA mutant; choline added at its EC20.
Sequence of High affinity choline transporter 1 (Homo sapiens) (Q9GZV3 whole entry, looked up): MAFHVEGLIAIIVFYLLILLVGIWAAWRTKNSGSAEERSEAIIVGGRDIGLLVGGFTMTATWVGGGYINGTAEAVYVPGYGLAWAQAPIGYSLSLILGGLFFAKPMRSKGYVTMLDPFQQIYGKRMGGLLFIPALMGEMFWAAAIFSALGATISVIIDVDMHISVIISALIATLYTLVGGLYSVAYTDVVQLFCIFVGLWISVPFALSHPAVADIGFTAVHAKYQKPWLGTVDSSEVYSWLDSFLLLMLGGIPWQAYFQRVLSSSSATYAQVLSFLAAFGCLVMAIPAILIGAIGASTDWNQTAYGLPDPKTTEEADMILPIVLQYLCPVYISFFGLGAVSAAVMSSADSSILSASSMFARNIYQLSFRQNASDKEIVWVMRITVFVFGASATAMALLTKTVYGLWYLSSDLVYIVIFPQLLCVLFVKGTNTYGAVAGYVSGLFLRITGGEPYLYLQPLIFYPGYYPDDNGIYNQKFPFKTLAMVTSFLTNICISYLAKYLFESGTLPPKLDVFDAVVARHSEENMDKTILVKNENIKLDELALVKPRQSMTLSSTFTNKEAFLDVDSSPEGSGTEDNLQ

activation, active:
Cn1c(=O)n(Cc2ccco2)c(=N)c2c3c(sc21)CCCC3 30.6%
COc1ccccc1NC(=O)CN(c1ccccc1OC)S(=O)(=O)c1ccccc1 12%
COC(=O)c1ccc(C(NC(=O)OCc2ccccc2)/C(C)=C/[C@@H](C)C(=O)NCc2ccc(OC)c(OC)c2)cc1 (stereo partly specified) 22.6%
Clc1ccc(C[n+]2cc(-c3ccc(Cl)cc3)n3c2CCC3)cc1 57.3%
CC(=O)N1CC[n+]2c(-c3ccc([N+](=O)[O-])cc3)csc21 38.1%
COc1ccc(Nc2nnc(C)c3ccccc23)cc1 38.3%
C=CCNc1nnc(C)c2ccccc12 55.7%
COc1cccc(C(=O)NC(=O)Nc2nc(C)cc(C(F)(F)F)n2)c1 49.4%
O=C(c1ccc(F)c(S(=O)(=O)N2CCOCC2)c1)N(CCc1ccccc1)Cc1ccccc1 19.7%
CCCCN(CCCC)CC(O)Cn1c2ccccc2c(=O)c2ccccc21 (stereo unspecified) 44.6%
Cc1nnc(C)c2c(C)n(N)c(C)c12 19.2%
CCN1C(=NCCc2cccnc2)N[C@@H](c2ccccc2)[C@H](C(=O)OC)[C@H]1C 14%
Cc1ccc(-n2c(C)cc(/C=N\NC(=O)CC(=O)NC(C)C)c2C)cc1 33.2%
Cn1c(=O)[nH]c(=O)c2c1nc(N1CCN(CCO)CC1)n2CCSc1nc2ccccc2s1 69.4%
Nc1scc[n+]1Cc1cccc2cccnc12 42.7%
Nc1ccccc1SCc1cc([N+](=O)[O-])cc2c1OCOC2 33.2%
Cn1c(=NC(=O)c2cnccn2)sc2ccccc21 55.7%
C[C@H]1CCC(=O)N([C@H](CSc2ccccc2)Cc2ccccc2)CC1 12%
CCCCn1c(N)c(N(CCC(C)C)C(=O)c2ccc(COc3ccccc3)o2)c(=O)[nH]c1=O 24.5%
Cc1ccc2c(c1)N(CC(=O)N(Cc1ccccn1)Cc1ccco1)C(=O)C(C(C)C)O2 (stereo unspecified) 30.6%
CCOc1ccc(C2c3[nH]c4ccccc4c3CCN2Cc2cccn2-c2ncccn2)cc1 (stereo unspecified) 17.1%
O=C(Nc1ccncc1)c1ccc(Cl)c([N+](=O)[O-])c1 35.4%
Cc1c(CCOC(=O)CC23CC4CC(CC(C)(C4)C2)C3)sc[n+]1Cc1ccc([N+](=O)[O-])cc1 26.9%
Cc1cc(NC(=O)c2cnn3cccnc23)n(-c2ccccc2)n1 52.8%
CC(Sc1nc2ccccc2c(=O)n1Cc1ccco1)C(=O)c1ccccc1 (stereo unspecified) 16.9%
COc1nc(N=C(N)N)nc2c(C)cccc12 40.5%
CC1(C)Cc2c(sc3nc4n(c(=N)c23)CCCCC4)CO1 40.2%
Clc1ccc(COn2c(-c3ccc(Cl)cc3Cl)nc3ncccc32)cc1 36.3%
CCCCCCCCCCOC(=O)Cn1c(COc2ccc(C)cc2)[n+](C)c2ccccc21 49.5%
Cc1nc(N=C(N)N)nc2c(C)cccc12 49.8%
COc1cc2c(cc1OC)C(Nc1ccc(S(N)(=O)=O)cc1)=NC(C)(C)C2 71.7%
CCN1CCCC1CNC(=O)c1cc2c(=O)n(C)c3ccccc3c2n1C (stereo unspecified) 44.7%
C[C@]1(C(=O)NCCc2c[nH]c3ccccc23)C=C[C@@H](Cc2ccccc2)N1C(=O)c1ccccc1 10.8%
CCn1c(/C=C/Nc2ccccc2)[n+](CC)c2ccc(C(=O)OCC(F)(F)F)cc21 68.4%
CCOC(=O)c1cccnc1NC(=O)c1ccncc1 35.3%
Cc1cc(=O)oc2c(C)c(OC(C)C(=O)NC3CCN(Cc4ccccc4)CC3)ccc12 (stereo unspecified) 56.9%
CCn1cc(S(=O)(=O)c2cccc(C)c2)c(=O)c2cc(F)c(N3CCN(C)CC3)cc21 52.5%
CN1CCN(c2cc3c(cc2F)c(=O)c(C(=O)O)cn3CCF)CC1 63.4%
CCOC(=O)c1cn(CC)c2cc(F)c(F)cc2c1=O 50.9%
COC(=O)c1sc(C(F)(F)F)c(-c2ccccc2)c1S(=O)(=O)N(C)C 27.1%
CN1CCN(c2nc(Nc3ccc(O)cc3)nc3ccccc23)CC1 44.2%
O=C1c2ccccc2C(=O)c2c1cccc2N1CCN(CCO)CC1 47.2%
Cc1nnc(-c2ccc(Oc3ccc(C)c(C)c3)c([N+](=O)[O-])c2)o1 15%
COc1ccc2c(c1)cc1n2CCN=C1NN 49%
CCCCCCCCCCOC(=O)Cn1c(COc2cccc(OC)c2)[n+](C)c2ccccc21 63.2%
Cc1nc2ccccc2c(=O)n1CCCn1ccnc1 22.6%
COc1cc2c(cc1OC)C(c1cccc([N+](=O)[O-])c1)=NCC2 68.6%
CN(C)c1ccnc(Nc2ccc(F)cc2)c1C#N 52.3%
O=C(Nc1ccccc1N1CCN(c2ccccc2)CC1)c1cccc(F)c1 36.2%
CC(=O)c1ccccc1OCc1ccc(C(=O)c2ccccc2)cc1 25%
CN1CCc2c(sc3c2c(NCc2ccco2)nc2nnnn23)C1 73.5%
CN(C)/C=C/C(=O)c1cnc2sccn2c1=O 42.8%
Cc1cccn2c(=O)c3cc(C#N)c(=O)n(CCCN4CCOCC4)c3nc12 42.7%
CC(C)CC(COCc1ccc(Cl)cc1)N1CCN(C(=O)c2ccc(C(F)(F)F)cc2)CCC1=O (stereo unspecified) 33.6%
COc1ccc(Cn2c(-c3ccc(Cl)cc3)c[n+]3ccccc23)cc1 73.3%

activation, inactive:
CC1=CC(C)(C)N(C(=O)CSc2nnc(-c3ccccc3)o2)c2ccc(C)cc21 7.25%
COc1ccccc1NC(=O)CSc1nnc(-c2ccoc2C)n1CCc1ccccc1 3.73%
COc1ccc2nc(/N=C(\N)NC(=O)Nc3ccccc3)nc(C)c2c1 6.06%
Cc1c(C)c2c(OCC(=O)N[C@@H](C(=O)O)c3ccccc3)cc3c(c2oc1=O)CCC(C)(C)O3 7.79%
Cc1nc2c(-c3ccccc3)c(C)[nH]n2c(=O)c1Cl 8.04%
Cc1ccccc1C(=O)NCC(c1ccco1)N1CCc2ccccc21 (stereo unspecified) 9.36%
